hcDAF12 agonist: H. contortus DAF-12 activation, primary screen; HEK293 hcDAF-12 lit1-tk-luc reporter, luminescence; 0% DMSO, 100% Δ7-dafachronic acid; activation, % at 6.8 µM; 370,000 compounds, 1.4% hits; AID 652067;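 active means activation above the mean of all tested compounds plus 3 SD, cut at about 5.5% in these data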
hgDAF12 agonist: activates the H. glycines DAF-12 receptor ligand-binding domain; HEK293 GAL4-hgDAF12 UAS-luciferase reporter, agonist luminescence; normalized to butyrate control; 370,000 compounds, 1.8% hits; AID 687014; activation, % at 6.8 µM;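 active means activation above a cutoff set at the mean of all screened compounds plus 3 SD, cut at about 10% in these data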
DAX1 inh-1: inhibitors of DAX1 repression of SF-1 activated StAR promoter; AID 652010; inhibition, % at 6.8 µM; 370,000 compounds, 1.1% hits; HEK293T StAR-luciferase reporter, SF-1/DAX-1 repression relief;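 active means inhibition above the mean over all tested compounds plus 3 SD, cut at about 3.6% in these data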;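 further: higher inhibition means more luminescence from relief of DAX-1 repression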
ssDAF12 agonist: activators of S. stercoralis DAF-12 nuclear receptor | HEK293 ssDAF-12/GRIP1 lit1-tk-luc reporter, luminescence; % of 3 µM dafachronic acid response | activation, % at 6.8 µM | 370,000 compounds, 1% hits | AID 652126;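 active means activation above the mean over all tested compounds plus 3 SD, cut at about 0.9% in these data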
DAX1 inh-2: inhibits human nuclear receptor DAX1; P51843; HEK293 Gal4-DAX1 luciferase reporter, luminescence; inhibition, % at 6.75 µM; 340,000 compounds, 0.99% hits;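 active means inhibition above the mean over all tested compounds plus 3 SD, cut at about 4.2% in these data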;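 further: inhibition shows as a rise in luminescence from relieved DAX1 repression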
Target sequence (P51843 207-470 limits assumed): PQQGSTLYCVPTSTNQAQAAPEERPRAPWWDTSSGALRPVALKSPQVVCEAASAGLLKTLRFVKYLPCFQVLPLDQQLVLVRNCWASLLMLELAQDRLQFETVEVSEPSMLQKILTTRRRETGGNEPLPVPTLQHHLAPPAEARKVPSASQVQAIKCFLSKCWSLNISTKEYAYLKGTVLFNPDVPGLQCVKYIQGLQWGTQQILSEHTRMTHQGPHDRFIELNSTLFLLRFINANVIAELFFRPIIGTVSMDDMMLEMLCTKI
DAX1 inh confirm: confirmation of human DAX1 (NR0B1) inhibitors. shares compounds with DAX1 inh-1. HEK293T StAR-promoter luciferase reporter, SF-1/DAX-1 repression. inhibition, % at 6.8 µM. 2,400 compounds, 87% hits. AID 652134;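 active means inhibition above the average of every tested compound plus 3 SD, cut at about 3.8% in these data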;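 further: active compounds raise luminescence by relieving repression of the StAR reporter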
Target sequence (P51843 whole entry, looked up): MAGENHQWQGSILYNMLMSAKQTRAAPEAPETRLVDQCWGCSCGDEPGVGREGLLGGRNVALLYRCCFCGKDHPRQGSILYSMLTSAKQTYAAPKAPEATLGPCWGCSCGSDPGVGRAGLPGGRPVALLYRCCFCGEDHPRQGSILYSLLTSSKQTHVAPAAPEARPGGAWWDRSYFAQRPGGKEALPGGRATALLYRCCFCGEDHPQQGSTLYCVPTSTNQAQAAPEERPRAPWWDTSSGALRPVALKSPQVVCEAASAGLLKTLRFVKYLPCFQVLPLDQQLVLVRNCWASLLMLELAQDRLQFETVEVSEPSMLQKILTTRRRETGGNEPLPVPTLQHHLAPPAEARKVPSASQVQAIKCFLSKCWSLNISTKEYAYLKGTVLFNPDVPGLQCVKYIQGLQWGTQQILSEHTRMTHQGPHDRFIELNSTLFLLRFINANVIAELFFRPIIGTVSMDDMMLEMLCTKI
SF1 AF2mut Luc: counter-screen for DAX1 inhibitors: nonselective inhibitors with SF-1 AF2 mutant | shares compounds with DAX1 inh-1 | HEK293 StAR-luciferase, luminescence | inhibition, % at 6.8 µM | 2,400 compounds, 78% hits | AID 652136;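 active means inhibition above the mean of all tested compounds plus 3 SD, cut at about 3% in these data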
Large screens that a line does not name were inactive (follow-up assays come after a bar, where shown). Shown are actives, neighbours in structure and some others; about 4.1% of the full set was active somewhere.

O=C(Nc1ccc2c(c1)OCO2)c1ccccn1	hgDAF12 agonist 11, DAX1 inh-1 8.8 | DAX1 inh confirm 9.9 | SF1 AF2mut Luc 7.1
Cc1cc(C(=O)COC(=O)C23CC4CC(CC(O)(C4)C2)C3)c(C)n1-c1c(C)n(C)n(-c2ccccc2)c1=O	none
Cc1c(/C=N\NC(=O)c2ccc(F)cc2)cnn1C	none
Cc1noc(C)c1C(=O)Nc1nc2ccc(Cl)cc2s1	DAX1 inh-1 5.5 | DAX1 inh confirm inactive | SF1 AF2mut Luc inactive
COC(=O)C1CCN(C(=O)c2ccc3nc(-c4cccc(OC)c4)oc3c2)CC1	DAX1 inh-1 4.8 | DAX1 inh confirm 8.3 | SF1 AF2mut Luc 5.0
CN(CCO)c1c2c(nc3cc(-c4cccc(F)c4)nn13)CCCC2	DAX1 inh-1 6.4 | DAX1 inh confirm 10.4 | SF1 AF2mut Luc 4.0
CC1CCN(c2nc3ccc(C(=O)NCCCN4CCCCC4)cc3s2)CC1	hgDAF12 agonist 11, DAX1 inh-1 5.9 | DAX1 inh confirm 12 | SF1 AF2mut Luc 7.2
COC1=C[C@H](C(=O)NC2CCN(Cc3ccccc3)CC2)C(C)C(c2ccccc2)CC1=O (stereo partly specified)	none (no result: DAX1 inh-2)
Cc1cc(SCC(=O)c2ccccc2)nc(=O)[nH]1	none
CCOc1ccc(C(=O)O/N=C(\N)c2ccccn2)cc1OCC	hgDAF12 agonist 12, DAX1 inh-1 6.3 | DAX1 inh confirm inactive | SF1 AF2mut Luc 4.5
COCCCNC(=O)C[C@H]1C[C@H](C(=O)N2CCOCC2)[C@@]2(CCC3CCCC3)c3[nH]c4cc(-c5ccco5)ccc4c3CCN2C1=O	DAX1 inh-1 5.8 | DAX1 inh confirm inactive | SF1 AF2mut Luc inactive
Cc1cccc(C(=O)Nc2nnc(SCC(=O)NCc3ccco3)s2)c1	DAX1 inh-1 5.6 | DAX1 inh confirm inactive | SF1 AF2mut Luc inactive
CN=Cc1nc(-c2ccccc2)oc1O	none
C=CCNC(=O)c1ccc2c3n(nc2c1)-c1ccccc1CO3	none
Nc1nc(-c2ccc(Oc3ccccc3)cc2)cs1	none
Cc1ccc2[nH]c3c(=O)n(CCCN4CCOCC4)cnc3c2c1	none
CS(=O)(=O)NN1C(=O)c2ccccc2NC1c1ccccc1O (stereo unspecified)	none
Cc1n(CC(=O)c2ccc(F)cc2)c2ccccc2[n+]1C	none
CCCCCCCCS(=O)CCC(=O)O (stereo unspecified)	none
CCOc1ccc(NC(=O)NC2CCCCCCC2)cc1	hgDAF12 agonist 12, DAX1 inh-1 9.8 | DAX1 inh confirm 9.0 | SF1 AF2mut Luc 4.0
O=C(Nc1cccc([N+](=O)[O-])c1)NC1CCCCCCC1	DAX1 inh-1 5.5 | DAX1 inh confirm 4.6 | SF1 AF2mut Luc 4.3
COc1ccc(Nc2nc(-c3cccs3)cs2)cc1	hcDAF12 agonist 16, hgDAF12 agonist 18, DAX1 inh-1 7.1, ssDAF12 agonist 3.8 (no result: DAX1 inh-2) | DAX1 inh confirm 19 | SF1 AF2mut Luc 11
COc1ccc(Cl)cc1-c1nc(N)nc(N(C)C)n1	none
O=C(NN=Cc1ccc2c(c1)OCO2)c1ccccc1	hcDAF12 agonist 6.0, DAX1 inh-1 5.3 | DAX1 inh confirm 11 | SF1 AF2mut Luc 5.8
COc1ccc(C(=O)C[n+]2cn(C(F)F)c3ccccc32)c(F)c1	DAX1 inh-1 7.3 | DAX1 inh confirm inactive | SF1 AF2mut Luc 3.9
Cc1csc2nc(CSc3ccc(Cl)cc3)cn12	none (no result: hcDAF12 agonist, hgDAF12 agonist, DAX1 inh-1, ssDAF12 agonist)
O=[N+]([O-])c1ccc(C=NN2CCCCCC2)cc1	DAX1 inh-1 6.7, DAX1 inh-2 5.6 | DAX1 inh confirm 6.9 | SF1 AF2mut Luc 5.7
O=C(CSc1nnc(COc2ccccc2)n1-c1ccc(Cl)cc1)Nc1ccccc1-c1ccccc1	none (no result: DAX1 inh-2)
O=C(c1ccc2c(Cl)c3c(nc2c1)CCCC3)N1CCC(N2CCCCC2)CC1	DAX1 inh-1 9.0 | DAX1 inh confirm 7.0 | SF1 AF2mut Luc 6.1
COc1ccc(C=C(c2nc3ccccc3s2)c2nc3ccccc3s2)cc1O	none
O=C(CSc1nnc(-c2ccncc2)n1-c1ccc(Br)cc1)c1ccccc1	none (no result: DAX1 inh-2)
CN(C)C(/C=C/Nc1cccc([N+](=O)[O-])c1)=C(C#N)C#N	none
N#Cc1ccc(/C=C2\CC3(OC(=O)C4CCCC4)CCCN2C3)cc1 (stereo unspecified)	none (no result: DAX1 inh-2)
COc1ccc(/C=C2\COc3ccccc3C2=O)c(OC)c1	none
CCSc1cc(N2CCCC2)nc(-c2ccc(Cl)cc2)n1	none
O=C(NC1CCCCC1)C(c1ccc(-c2ccccc2)cc1)n1c(=O)c(-c2ccco2)nc2ccccc21 (stereo unspecified)	DAX1 inh-1 4.8 (no result: DAX1 inh-2) | DAX1 inh confirm inactive | SF1 AF2mut Luc inactive
CCOc1ccc(NC(=O)CSc2nnc(-c3n[nH]c4c3CCC4)n2N)cc1	none (no result: DAX1 inh-2)
O=C(Nc1ccccc1)c1ccc(F)cc1F	none
Nc1nc2ccccc2n1S(=O)(=O)c1ccccc1	DAX1 inh-1 4.8 (no result: DAX1 inh-2) | DAX1 inh confirm inactive | SF1 AF2mut Luc inactive
CC(=O)c1cccc(NC(=O)c2ccc3c(c2)CCCC3)c1	hgDAF12 agonist 13, DAX1 inh-1 8.2 | DAX1 inh confirm 8.8 | SF1 AF2mut Luc 5.4
Nc1nc(N)c(N=Nc2ccccc2)c(=O)[nH]1	DAX1 inh-1 5.7 | DAX1 inh confirm 5.5 | SF1 AF2mut Luc 3.2
CN1OC[C@@H]2CN[C@H](c3ccc(-c4ccc(C#N)cc4)cc3)C[C@@H]21	hgDAF12 agonist 12.2, DAX1 inh-1 5.4 | DAX1 inh confirm 13.6 | SF1 AF2mut Luc 8.1
Cn1cccc1C(=O)NNC(=O)c1ccccc1Br	none
O=C(O)C1C2C=CC(C2)C1C(=O)NCc1ccco1 (stereo unspecified)	none
CCc1ccc(/C=N/Nc2ncnc3nc[nH]c23)cc1	hgDAF12 agonist 11, DAX1 inh-1 5.2 | DAX1 inh confirm 14 | SF1 AF2mut Luc inactive
O=C(Nc1ccc2c(c1)OCO2)c1cc(C2CC2)on1	DAX1 inh-1 7.0 | DAX1 inh confirm 13 | SF1 AF2mut Luc 7.8
c1ccn2c(SCc3ccc4c(c3)OCCO4)nnc2c1	DAX1 inh-1 4.5 | DAX1 inh confirm 5.3 | SF1 AF2mut Luc 3.5
N#CCC[C@H]1CC[C@]2(CCCN(C(=O)c3ccc4ccccc4n3)C2)O1	none (no result: DAX1 inh-2)
C/C(=N\NC(=O)c1ccccn1)C12CC3CC(CC(C3)C1)C2	hgDAF12 agonist 12.7, DAX1 inh-1 5.8 | DAX1 inh confirm 5.6 | SF1 AF2mut Luc 3.3
O=C(Nc1ccccc1)C1CC(=O)N(Cc2ccccc2)C1 (stereo unspecified)	none
O=C(O)c1cc(N/N=C/C=C/c2ccccc2)ccc1Cl	DAX1 inh-1 8.6 | DAX1 inh confirm 12 | SF1 AF2mut Luc 6.2
Cc1ccc(C(=O)NCC(=O)Nc2ccc3c(c2)CCC3)cc1	none

Source: PubChem (The Scripps Research Institute Molecular Screening Center)
